Results from ChEMBL document CHEMBL2218924, “A broad activity screen in support of a chemogenomic map for kinase signalling research and drug discovery” (Biochem J, 2013).

Each molecule was assayed against T1, Serine/threonine-protein kinase NLK (Homo sapiens) (UniProt Q9UBE8). Conditions: at 1 µM.
T1 sequence (whole entry): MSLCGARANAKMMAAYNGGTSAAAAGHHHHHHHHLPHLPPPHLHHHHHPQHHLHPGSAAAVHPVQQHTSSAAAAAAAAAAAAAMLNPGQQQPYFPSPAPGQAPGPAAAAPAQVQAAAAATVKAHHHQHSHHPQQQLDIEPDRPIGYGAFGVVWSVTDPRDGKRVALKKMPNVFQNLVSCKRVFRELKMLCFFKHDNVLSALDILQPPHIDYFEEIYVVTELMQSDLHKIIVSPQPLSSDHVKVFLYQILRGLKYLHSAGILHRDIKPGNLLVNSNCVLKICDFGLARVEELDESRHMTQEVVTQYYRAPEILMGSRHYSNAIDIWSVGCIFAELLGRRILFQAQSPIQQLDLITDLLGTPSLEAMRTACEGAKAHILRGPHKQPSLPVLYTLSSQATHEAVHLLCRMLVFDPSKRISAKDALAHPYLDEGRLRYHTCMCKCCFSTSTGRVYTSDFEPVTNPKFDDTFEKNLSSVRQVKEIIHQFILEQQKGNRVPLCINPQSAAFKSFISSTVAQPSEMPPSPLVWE

Row | Structure (SMILES) | residual activity [%]
1 | O=[N+]([O-])/C=C/c1ccc2c(c1)OCO2 | 107
2 | COc1cc2ncnc(Nc3ccc(OCc4ccccc4)cc3)c2cc1OC | 111
3 | CC(C)[C@H](CO)Nc1nc(Nc2cccc(Cl)c2)c2ncn(C(C)C)c2n1 | 100
4 | C[S+]([O-])c1ccc(-c2nc(-c3ccc(F)cc3)c(-c3ccncc3)[nH]2)cc1 (stereo unspecified) | 62
5 | COc1ccc2c(c1)/C(=C/c1cnc[nH]1)C(=O)N2 | 70
6 | COC(=O)[C@@]1(O)C[C@H]2O[C@]1(C)n1c3ccccc3c3c4c(c5c6ccccc6n2c5c31)C(=O)NC4 | 42
7 | c1cc(-c2cnn3cc(-c4ccc(OCCN5CCCCC5)cc4)cnc23)ccn1 | 86
8 | CCn1cnc2c(Nc3cccc(Cl)c3)nc(N[C@@H]3CCCC[C@@H]3N)nc21 | 80
9 | O=C1c2ccccc2-c2nc3nnnn3nc21 | 112
10 | COc1cc(OC)c(/C=C2\C(=O)Nc3ccccc32)c(OC)c1 | 92
11 | O=c1[nH]c2ccccc2n1C1CCN(Cc2ccc(-c3nc4cc5[nH]cnc5cc4nc3-c3ccccc3)cc2)CC1 | 105
12 | O=C1Nc2ccc3ncsc3c2/C1=C/c1c[nH]cn1 | 29
13 | COc1ccc2c(c[n+](C)c3c4cc5c(cc4ccc23)OCO5)c1OC | 92

What follows are molecules tested against T1, Serine/threonine-protein kinase NLK (Homo sapiens). Conditions: at 10 µM.

Row | Structure (SMILES) | residual activity [%]
14 | O=[N+]([O-])/C=C/c1ccc2c(c1)OCO2 | 95
15 | COc1cc2ncnc(Nc3ccc(OCc4ccccc4)cc3)c2cc1OC | 90
16 | CC(C)[C@H](CO)Nc1nc(Nc2cccc(Cl)c2)c2ncn(C(C)C)c2n1 | 81
17 | C[S+]([O-])c1ccc(-c2nc(-c3ccc(F)cc3)c(-c3ccncc3)[nH]2)cc1 (stereo unspecified) | 24
18 | COc1ccc2c(c1)/C(=C/c1cnc[nH]1)C(=O)N2 | 19
19 | COC(=O)[C@@]1(O)C[C@H]2O[C@]1(C)n1c3ccccc3c3c4c(c5c6ccccc6n2c5c31)C(=O)NC4 | 10
20 | c1cc(-c2cnn3cc(-c4ccc(OCCN5CCCCC5)cc4)cnc23)ccn1 | 34
21 | CC(C)(C)c1cc(C=C(C#N)C#N)cc(Br)c1O | 53
22 | CCn1cnc2c(Nc3cccc(Cl)c3)nc(N[C@@H]3CCCC[C@@H]3N)nc21 | 34
23 | COc1cc(OC)c(/C=C2\C(=O)Nc3ccccc32)c(OC)c1 | 86
24 | O=c1[nH]c2ccccc2n1C1CCN(Cc2ccc(-c3nc4cc5[nH]cnc5cc4nc3-c3ccccc3)cc2)CC1 | 84
25 | O=C1Nc2ccc3ncsc3c2/C1=C/c1c[nH]cn1 | 5
26 | COc1ccc2c(c[n+](C)c3c4cc5c(cc4ccc23)OCO5)c1OC | 76
